Reference: PubChem BioAssay AID1159580 (chemical genetic matrix, 2015)
About 2,000 (36%) of roughly 5,500 compounds were called active. Roughly 18% stayed inconclusive and do not appear here. The list shows a part of the results. A number with no mark means an inactive call. No stated cut-off is given here; in the data, active means normalized growth mostly below about 0.91 (no sharp cut-off); inconclusive means no clear call, values can overlap the other calls; inactive means mostly above about 0.92.

Experiment: chemical genetic growth profiling, strain panel (AID 1159580);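 further: tested at 20 µM; growth read once vehicle control cultures reached saturation at 30 °C; 1 = growth at the plate median or of vehicle wells; lower values mean less growth of the strain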
Conditions: S. cerevisiae deletion strains, growth OD

For `CN(C)c1ccc(/C=C2\C(=O)Nc3ccccc32)cc1`, the normalized growth (locus YAL040C, strain CLN3, hits give low values) was 0.95, the normalized growth (locus YCL061C, strain MRC1 (second series), hits give low values) was 0.993 and the normalized growth (locus YDR363W, strain ESC2, hits give low values) was 0.963. For the same compound, the normalized growth (locus YER002W, strain NOP16, hits give low values) was 0.877 (active), the normalized growth (locus YGR229C, strain SMI1, hits give low values) was 0.93 and the normalized growth (locus YJR075W, strain HOC1, hits give low values) was 0.972. The normalized growth (locus YMR307W, strain GAS1, hits give low values) was 0.984, the normalized growth (locus YNL175C, strain NOP13, hits give low values) was 0.809 (active) and the normalized growth (locus YNL197C, strain WHI3, hits give low values) was 0.942. For the same compound, the normalized growth (locus YNL224C, strain SQS1, hits give low values) was 0.891 (active), the normalized growth (locus YOR083W, strain WHI5 (second series), hits give low values) was 0.786 (active) and the normalized growth (locus YPL055C, strain LGE1, hits give low values) was 0.972.
`O=C1Nc2ccccc2/C1=C/c1ccc(C(F)(F)F)cc1Cl` showed a normalized growth (locus YAR019C, strain CDC15, hits give low values) of 0.978, a normalized growth (locus YBL105C, strain PKC1, hits give low values) of 0.965 and a normalized growth (locus YBR135W, strain CKS1, hits give low values) of 0.966. For the same compound, the normalized growth (locus YBR136W, strain MEC1, hits give low values) was 0.982, the normalized growth (locus YBR160W, strain CDC28, hits give low values) was 0.979 and the normalized growth (locus YDL017W, strain CDC7, hits give low values) was 0.972. It also gave a normalized growth (locus YDL028C, strain MPS1, hits give low values) of 0.977, a normalized growth (locus YDL101C, strain DUN1, hits give low values) of 0.983 and a normalized growth (locus YDL108W, strain KIN28, hits give low values) of 0.974. For the same compound, the normalized growth (locus YDL132W, strain cdc53, hits give low values) was 0.982, the normalized growth (locus YDL214C, strain PRR2, hits give low values) was 0.884 and the normalized growth (locus YDR052C, strain DBF4, hits give low values) was 0.979. It also gave a normalized growth (locus YDR054C, strain cdc34, hits give low values) of 0.958, a normalized growth (locus YDR226W, strain ADK1, hits give low values) of 0.961 and a normalized growth (locus YDR477W, strain SNF1, hits give low values) of 0.93. The normalized growth (locus YER123W, strain YCK3, hits give low values) was 0.939, the normalized growth (locus YER133W, strain GLC7, hits give low values) was 0.953 and the normalized growth (locus YFL009W, strain cdc4, hits give low values) was 0.976. For the same compound, the normalized growth (locus YFL029C, strain CAK1, hits give low values) was 0.979, the normalized growth (locus YFR003C, strain YPI1, hits give low values) was 0.973 and the normalized growth (locus YFR019W, strain FAB1, hits give low values) was 0.979. It also gave a normalized growth (locus YFR028C, strain CDC14, hits give low values) of 0.974, a normalized growth (locus YGR040W, strain KSS1, hits give low values) of 0.931 and a normalized growth (locus YGR052W, strain FMP48, hits give low values) of 0.896. For the same compound, the normalized growth (locus YGR092W, strain DBF2, hits give low values) was 0.905, the normalized growth (locus YHR030C, strain SLT2, hits give low values) was 0.741 (active) and the normalized growth (locus YHR079C, strain IRE1, hits give low values) was 0.883. It also gave a normalized growth (locus YHR082C, strain KSP1, hits give low values) of 0.934, a normalized growth (locus YHR205W, strain SCH9, hits give low values) of 0.84 and a normalized growth (locus YIL147C, strain SLN1, hits give low values) of 0.973. It also gave a normalized growth (locus YJL095W, strain BCK1, hits give low values) of 0.918, a normalized growth (locus YJL128C, strain PBS2, hits give low values) of 0.903 and a normalized growth (locus YJL157C, strain FAR1, hits give low values) of 0.958. It also gave a normalized growth (locus YJR016C, strain ILV3, hits give low values) of 0.98, a normalized growth (locus YJR066W, strain TOR1 (second series), hits give low values) of 0.955 and a normalized growth (locus YJR066W, strain TOR1, hits give low values) of 0.899. It also gave a normalized growth (locus YKL048C, strain ELM1, hits give low values) of 0.958, a normalized growth (locus YKL067W, strain YNK1, hits give low values) of 0.877 and a normalized growth (locus YKL101W, strain HSL1, hits give low values) of 0.891. The normalized growth (locus YKL193C, strain SDS22, hits give low values) was 0.969, the normalized growth (locus YKL203C, strain TOR2, hits give low values) was 0.995 and the normalized growth (locus YLR113W, strain HOG1, hits give low values) was 0.78 (active). For the same compound, the normalized growth (locus YLR133W, strain CKI1, hits give low values) was 0.932, the normalized growth (locus YLR403W, strain SFP1, hits give low values) was 0.952 and the normalized growth (locus YML070W, strain DAK1, hits give low values) was 0.936. It also gave a normalized growth (locus YMR001C, strain CDC5, hits give low values) of 0.968, a normalized growth (locus YMR205C, strain PFK2 (second series), hits give low values) of 0.931 and a normalized growth (locus YMR277W, strain FCP1, hits give low values) of 0.963. It also gave a normalized growth (locus YNL006W, strain LST8, hits give low values) of 0.979, a normalized growth (locus YNL020C, strain ARK1, hits give low values) of 0.916 and a normalized growth (locus YNL161W, strain CBK1, hits give low values) of 0.972. The normalized growth (locus YNL183C, strain NPR1, hits give low values) was 0.881, the normalized growth (locus YNL207W, strain RIO2, hits give low values) was 0.98 and the normalized growth (locus YNL222W, strain SSU72, hits give low values) was 0.968. It also gave a normalized growth (locus YNL307C, strain MCK1 (second series), hits give low values) of 0.882, a normalized growth (locus YOL078W, strain AVO1, hits give low values) of 0.966 and a normalized growth (locus YOL136C, strain PFK27, hits give low values) of 0.93. The normalized growth (locus YOR061W, strain CKA2, hits give low values) was 0.929, the normalized growth (locus YOR119C, strain RIO1, hits give low values) was 0.926 and the normalized growth (locus YOR231W, strain MKK1, hits give low values) was 0.914. For the same compound, the normalized growth (locus YOR329C, strain SCD5, hits give low values) was 0.972, the normalized growth (locus YPL031C, strain PHO85, hits give low values) was 0.932 and the normalized growth (locus YPL153C, strain RAD53, hits give low values) was 0.934. For the same compound, the normalized growth (locus YPL204W, strain HRR25, hits give low values) was 0.916, the normalized growth (locus YPL209C, strain IPL1, hits give low values) was 0.974 and the normalized growth (locus YPL256C, strain CLN2, hits give low values) was 0.827 (active). For the same compound, the normalized growth (locus YPR025C, strain CCL1, hits give low values) was 0.97, the normalized growth (locus YPR106W, strain ISR1, hits give low values) was 0.958 and the normalized growth (locus YPR111W, strain DBF20, hits give low values) was 0.936. The normalized growth (strain NNK1, hits give low values) was 0.97 and the normalized growth (strain TSCII, hits give low values) was 0.963.
